Rtt109 HAT inh – C. albicans Rtt109 histone acetyltransferase inhibition | AID 540336 | inhibition, % at 34.9 µM | 330,000 tested, 0.16% active | Q5AAJ8 | purified Rtt109/Vps75, ThioGlo CoA-SH fluorescence, 4 h;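 active = inhibition of at least 50% in every replicate; inconclusive = best replicate reaches 50% inhibition but some replicates fall short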
Target sequence (Q5AAJ8 whole entry, looked up): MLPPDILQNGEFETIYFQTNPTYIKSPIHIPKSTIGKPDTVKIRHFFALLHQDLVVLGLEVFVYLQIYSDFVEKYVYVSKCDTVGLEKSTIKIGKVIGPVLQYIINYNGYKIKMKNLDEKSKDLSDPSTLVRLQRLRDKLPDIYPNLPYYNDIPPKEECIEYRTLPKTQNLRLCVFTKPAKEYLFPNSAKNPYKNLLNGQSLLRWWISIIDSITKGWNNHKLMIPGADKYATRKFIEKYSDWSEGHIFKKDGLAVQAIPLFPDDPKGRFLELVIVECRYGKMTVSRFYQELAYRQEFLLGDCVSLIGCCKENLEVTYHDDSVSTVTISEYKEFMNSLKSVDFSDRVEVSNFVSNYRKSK
sPLA2-III inh – Blocks human group III sPLA2 activity; Q9NZ20; QFRET BODIPY PC-A2 liposome hydrolysis, fluorescence; inhibition, % at 12.2 µM; 370,000 tested, 0.56% active; AID 743126;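 active = inhibition above mean plus 3 SD of compounds lying within the high and low control bounds, cut at about 19% in these data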;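 note: 0% = median of test compound wells and 100% = no enzyme DMSO wells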
DAGLB inh – blocks human DAGLB lipase activity; Q8NCG7; AID 504411; inhibition, % at 5.17 µM; HEK293T DAGLB membrane lysate, EnzChek fluorogenic substrate; 340,000 tested, 0.059% active; in the data active = inhibition above about 34%;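 note: 0% = enzyme with vehicle and 100% = wells lacking enzyme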
ABHD5 PLIN5 PPI – inhibitors of human ABHD5-perilipin-5 interaction; 360,000 tested, 0.78% active; AID 602281; Split G. princeps luciferase complementation, luminescence, 4 h; Q00G26+Q8WTS1; inhibition, % at 4 µM;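 active = inhibition above the mean inhibition across every tested compound plus 3 SD, cut at about 22% in these data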;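 note: 0% = DMSO only wells and the 100% control is not disclosed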
Myeloid diff MLP – myeloid differentiation induction; ER-HoxA9 myeloid progenitors, lysozyme-GFP differentiation, flow cytometry; calls only at 10 µM; 360,000 tested, 1% active; AID 624256;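 active = normalized GFP-positive differentiation at or above the plate's own cutoff, the solvent-only control mean plus 3 SD; inconclusive = no clear call, values can overlap the other calls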;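 note: cells exposed to compound for four days before flow analysis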
H9c2 protect – modulators protecting cardiomyocytes from myocardial damage; H9c2 cardiomyocytes, H2O2 injury protection, ATPLite, 2 h; protection from H2O2 cell death, % at 20 µM; 360,000 tested, 0.63% active;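 active = compounds giving at least 50% protection of heart cells from peroxide-induced death in the single-dose screen, raw or plate-pattern-corrected value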;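 note: 0% = DMSO wells with peroxide and 100% = DMSO wells without peroxide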
Myeloid diff – myeloid differentiation induction; shares compounds with Myeloid diff MLP; ER-HoxA9 myeloid progenitors, GFP/Mac1 double-positive flow; calls only; 2,300 tested, 2% active; AID 651706;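 active = share of green or green-and-red cells above 9 and 9% in run 1 or 4 and 3% in run 2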
GFP autofluor – flagged as fluorescent in myeloid differentiation counter-screen | shares compounds with Myeloid diff MLP | ER-HoxA9 myeloid progenitors, no estrogen, GFP autofluorescence flow cytometry; vehicle wells 0%, positive control 100% | fluorescence response, % (no concentration beside the values) | 2,300 tested, 7.4% active;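 active = over 5% cells positive for green fluorescent reporter, or over 2% positive for both it and APC stain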;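 note: range taken on the double positive population between DMSO and positive control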
Numbers without * were called inactive; i = inactive; ? = inconclusive; nt = no result given; + = active, no number. In the library only some 2.9% were active in any assay of this set; here they are far more common.

SMILES | Rtt109 HAT inh | sPLA2-III inh | DAGLB inh | ABHD5 PLIN5 PPI | Myeloid diff MLP | H9c2 protect | Myeloid diff | GFP autofluor
COc1cccc(NCc2cc3c(C(C)(C)C)nn(-c4ccccc4)c3[nH]c2=O)c1 | 4 | -11 | -2 | -1 | + | 10 | i | 0
CC1CCCCN1C(=O)c1ccc(C(=O)N2CCCCC2C)cc1 (stereo unspecified) | 0 | 6 | 0 | -6 | i | -12 | i | 0
CCC(=O)N1CCc2cc(Br)cc(S(=O)(=O)CCC(=O)NCC3CCCO3)c21 (stereo unspecified) | -3 | 9 | 3 | 2 | + | -5 | i | 0
CCc1nc(OCc2ccccc2)c2sc3nc4c(cc3c2n1)COC(C)(C)C4 | 0 | 2 | 2 | 3 | i | -14 | i | 0
Cc1ccc(S(=O)(=O)N2CC(C(=O)O)=CC[C@H]2c2ccc(Cl)cc2)cc1 | -11 | -8 | 1 | -9 | i | 9 | nt | nt
Cc1cc(C)c(C#N)c(N2CCSCC2)n1 | 0 | -1 | -1 | 2 | i | 0 | nt | nt
COc1ccccc1OCCn1c(=O)oc2ccc(C)cc21 | 1 | -1 | -1 | 17 | + | 5 | i | 0
O=C(Nc1ccc([N+](=O)[O-])cn1)C1CCCCC1 | -1 | 4 | -2 | 1 | i | -1 | nt | nt
COc1ccc(NC(=O)CCN2CC(C)OC(C)C2)c(OC)c1 (stereo unspecified) | -3 | 8 | 4 | 18 | + | 9 | i | 0
Cc1ccc(C(=O)OC(C)C(=O)Nc2ccc3c(c2)OCO3)c(O)c1 (stereo unspecified) | -5 | -1 | -3 | -6 | i | -8 | nt | nt
CN(C)c1ccc(NC(=O)CN2CCC(O)(c3ccccc3)CC2)cc1 | 2 | 2 | -1 | -6 | i | 6 | i | 0
COc1ccccc1CCNC(=O)c1ccoc1C | 1 | 2 | 2 | 11 | + | 6 | i | 0
O=C(Cc1ccccc1)N/N=C/c1cc(Br)c(Br)o1 | -2 | 9 | -7 | 12 | i | -5 | i | 1
O=c1oc2ccc(Cl)cc2nc1/C=C(\O)c1ccco1 | 8 | 10 | -1 | -2 | + | 0 | i | 0
Cc1ccc(CS(=O)Cc2ccc(C(=O)NC3CCC(C)CC3)o2)cc1 (stereo unspecified) | 5 | -2 | -1 | 0 | i | -2 | nt | nt
COc1ccc(CNC(=O)c2ccc3nc(C)c(N(C)Cc4ccc(NC(C)=O)cc4)n3c2)cc1 | nt | -11 | nt | 6 | i | -6 | nt | nt
Cc1nn(-c2ccccc2)c(Cl)c1C(=O)Nc1nnc(C2CCCCC2)s1 | 0 | 1 | -3 | -4 | i | -3 | nt | nt
COc1ccc(N2CCN(C(=O)COC(=O)CCOc3cc(C)ccc3C)CC2)cc1 | 7 | 5 | -2 | -7 | i | 1 | nt | nt
CN1C(=O)/C(=C/c2cn(CC(=O)N3CCCCC3)c3ccccc23)NC1=S | -3 | 9 | -1 | 1 | + | 5 | i | 97*
CCOC(=O)c1sc(=S)n(C)c1NC(=O)c1ccc(F)cc1 | -10 | 13 | -2 | -1 | ? | -2 | nt | nt
CCOc1ccc(N(CC(=O)NCc2ccco2)C(=O)CCC(=O)Nc2ccccn2)cc1 | 1 | -6 | 0 | -1 | i | 2 | nt | nt
N#CCCn1cnc2c(=S)nc[nH]c21 | -2 | 5 | -1 | 4 | + | -1 | i | 1
CCCN1CCC(N2CCN(c3cccc(C(F)(F)F)c3)CC2)CC1 | 3 | 2 | 3 | -3 | + | 8 | i | 0
COC(=O)C[C@@H]1C=C[C@@H](NC(=O)c2ccccc2F)[C@@H](CO)O1 | nt | 6 | nt | 0 | i | nt | i | 0
Cc1cccc(N2CCN(S(=O)(=O)c3c(C)[nH]c(=O)[nH]c3=O)CC2)c1C | 2 | -7 | 2 | 0 | i | 2 | i | 0
SMILES | Rtt109 HAT inh | sPLA2-III inh | DAGLB inh | ABHD5 PLIN5 PPI | Myeloid diff MLP | H9c2 protect | Myeloid diff | GFP autofluor
Nc1ccccc1Nc1cc(-c2ccccc2)nn1-c1cccc(Cl)c1 | 4 | 15 | -11 | -1 | i | -2 | nt | nt
CC1CCN(S(=O)(=O)c2ccc(C(=O)Nc3nnc(C4=COCCO4)o3)cc2)CC1 | -1 | -10 | 4 | 0 | i | 29 | nt | nt
C=C(C)COc1ccc2c(C)c(CC(=O)OC)c(=O)oc2c1C | 5 | nt | -4 | 1 | i | -20 | i | 1
Cc1ccc(NC(=O)c2nc[nH]c2C(=O)NC2CCN(C(=O)OC(C)(C)C)CC2)cc1 | -4 | 1 | -2 | 2 | i | 9 | nt | nt
CCCOc1ccc(-c2c(C(=O)N/N=C/c3ccncc3)nnn2-c2nonc2N)cc1 | 6 | -8 | 3 | -2 | i | 3 | nt | nt
COc1ccc(/C=C2\SC(=O)N(CC(=O)NNC(=O)c3ccccc3O)C2=O)cc1 | 2 | 11 | 6 | -5 | i | 24 | nt | nt
COc1ccc2cc(CN(Cc3ccco3)C(c3nnnn3C3CCCCC3)C(C)C)c(=O)[nH]c2c1 (stereo unspecified) | 12 | 2 | 0 | 22* | + | 14 | i | 1
COc1cccc(NC(=O)N(C)C[C@@H]2OCc3cnnn3CCCC(=O)N([C@@H](C)CO)C[C@H]2C)c1 | nt | 1 | -3 | 2 | i | 3 | nt | nt
OC(CNCCCN1CCCCC1)COc1ccccc1 (stereo unspecified) | -1 | -6 | -5 | 7 | + | 5 | i | 0
CC1(C)Cc2c(c(N3CCOCC3)nc3sc4c(NCCN5CCOCC5)nnnc4c23)CS1 | 6 | -11 | 4 | 1 | i | 4 | nt | nt
S=C(Nc1ccc(Oc2ccccc2)cc1)N(CCCN1CCOCC1)Cc1ccccn1 | -1 | 2 | 1 | 6 | + | -4 | i | 0
CCC(=O)N1CCCC(C)(C(=O)Nc2nccc3ccccc23)C1 (stereo unspecified) | nt | 9 | nt | 7 | i | 3 | nt | nt
Cn1c(N)c(C#N)c(-c2ccccc2)c(C#N)c1=O | nt | 5 | nt | 4 | i | 8 | nt | nt
O=C(OCc1cn([C@@H]2C[C@H](c3ccccc3)N(C(=O)c3cccs3)C[C@H]2O)nn1)c1ccccc1 | nt | -14 | -1 | 4 | i | -9 | nt | nt
Cc1ccc(C=Nc2ccc(N(C)C)cc2)o1 | -24 | 4 | 9 | -15 | i | -15 | i | 0
O=C(O)c1ccc(Cl)c(S(=O)(=O)Nc2ccc(OCc3ccccc3)cc2)c1 | nt | -11 | 4 | 4 | i | -10 | i | 0
Cc1ccc(S(=O)(=O)CCC(=O)Nc2ccc3c(c2)OCO3)cc1 | 9 | 1 | 3 | -1 | i | -7 | nt | nt
Cc1cc(C)cc(C(=O)N2CCN=C2c2ccccc2)c1 | 11 | -1 | -2 | 4 | i | -1 | nt | nt
CC(OC(=O)Cn1cnc2c1c(=O)n(C)c(=O)n2C)C(=O)NCc1ccccc1 (stereo unspecified) | -1 | -2 | 0 | 10 | i | -1 | nt | nt
CCCNS(=O)(=O)c1cccc(C(=O)NC2CCCc3ccccc32)c1 (stereo unspecified) | -11 | -7 | 4 | -4 | i | -5 | i | 0
COc1ccc(Oc2nc(-c3cccnc3)nc3ccccc23)cc1 | -1 | 0 | -6 | 0 | i | 3 | nt | nt

Screening results from PubChem BioAssay.
